Our source for the growth values is PubChem BioAssay (NCI).

SMILES strings stand for the structures. This is part of a sample that, as a whole, favours compounds with a hit. Of some 83,000 tested, about 20% had one in any assay.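 A percent growth of 40 corresponds to 60% growth inhibition; 0 means no net growth; -100 means all cells died. Active threshold: below 10.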 Values without a mark were called inactive. The source made the active and inactive calls.

Holding throughout (assay): NCI-60 one-dose screen, 48 h (100 = growth as untreated, 0 = no growth, -100 = all killed)
Holding throughout (details): 10 µM

Assay [1] relates to HCT-15 colon.
Assay [2] concerns HT29 colon.
The test system of assay [3] is SNB-75 CNS.
Assay [4] deals with SNB-19 CNS.
Assay [5] relates to U251 CNS.
The subject of assay [6] is PC-3 prostate.
Assay [7] relates to SK-MEL-5 melanoma.
In assay [8] the test system is UACC-62 melanoma.
For assay [9], the system named is LOX IMVI melanoma.
Assay [10] relates to SK-MEL-28 melanoma.

Turning to `O=C1/C=C/[C@@H](O)[C@@H]2C[C@@H](O)C[C@H]2/C=C/CCC[C@H](CCc2ccc(C(F)(F)F)cc2)O1`, the growth is -3.05% (active) in assay [1]; -36.7% (active) in [2]; -13.5% (active) in assay [3]; 17.6% in assay [4]; 12.1% in [5]; 8.76% (active) in assay [6]. Moreover, the growth in assay [7] was -87.2% (active); in assay [8] it was 6.89% (active); in assay [9] it was -71.8% (active); in assay [10], 2.07% (active).
In the case of `CCC1NC(=O)c2cc(S(N)(=O)=O)c(Cl)cc2N1` (stereo not given), the growth in [1] was 109%; in assay [2] it was 109%; in assay [3] it was 105%; in assay [4] it was 105%; in assay [5], 96.3%; in assay [6], 93.6%. For the same compound, the growth was 104% in assay [7], 103% in assay [8], 99.9% in assay [9] and 121% in assay [10].
With `COc1ccc(/C=C2\CCCC3=C2NC(N)=NC3c2ccc(OC)c(OC)c2)cc1OC` (stereo not given), the growth was 35.9% in assay [1]; 24.2% in assay [2]; 63.9% in assay [3]; 88.7% in assay [4]; 37.8% in assay [5]; 61.5% in assay [6]. Moreover, the growth was 39.7% in assay [7], 52.8% in assay [8], 12.9% in assay [9] and 65.3% in assay [10].
As for `Cc1cc(Cl)ccc1Nc1nc(C(F)(F)F)ccc1C(=O)N/N=C/c1cccc(O)c1`, the growth in [1] was 23%; in [2] it was 23.7%; in assay [3], 28.9%; in assay [4], 63.5%; in [5], 30.5%; in assay [6] it was 29.7%. Besides, the growth in [7] is -52.1% (active); in assay [8] it was 38.7%; in [9], 35.9%; in assay [10], 52.4%.
Turning to `C[C@@H](O)[C@H]1C(=O)N2C(C(=O)O)=C(SC3CN[C@H](C(=O)N(C)C)C3)[C@H](C)[C@H]12` (stereo not given in full), the growth was 104% in [1]; 103% in assay [2]; 94.1% in assay [3]; 119% in [4]; 99.3% in assay [5]; 92.4% in assay [6]. Also, the growth in assay [7] is 102%; in assay [8], 99.4%; in assay [9], 96.4%; in [10] it was 109%.
On to `O=C(O)Cc1ccc(O)c(O)c1`, for which the growth in [1] is 96.4%; in assay [2] it was 115%; in [3], 68.8%; in [4], 102%; in [5] it was 109%; in assay [6], 106%. Further, the growth in assay [7] is 94.1%; in assay [8], 105%; in assay [9], 107%; in assay [10] it was 103%.
Take `COc1ccc(C2CC(c3cccs3)=NN2c2ccc(S(N)(=O)=O)cc2)cc1` (stereo not given): the growth is 84.3% in assay [1]; 86.8% in [2]; 70.7% in [3]; 77.4% in assay [4]; 78% in [5]; 49.9% in assay [6]. Besides, the growth is 60.8% in assay [7], 42.8% in assay [8], 102% in [9] and 63.2% in [10].
As for `CN1CCN(C2=Nc3ccccc3Oc3ccc(Cl)cc32)CC1`, the growth is 103% in assay [1]; 88.3% in assay [2]; 59.5% in assay [3]; 104% in assay [4]; 102% in assay [5]; 83.8% in assay [6]. The growth was 96.7% in [7], 98.7% in assay [8], 103% in assay [9] and 110% in [10].
Consider `CCCc1nc(C(C)(C)O)c(C(=O)O)n1Cc1ccc(-c2ccccc2-c2nn[nH]n2)cc1`, for which the growth was 101% in assay [1]; 93.6% in assay [2]; 66.9% in assay [3]; 102% in assay [4]; 103% in assay [5]; 95.9% in assay [6]. The growth in assay [7] was 110%; in assay [8], 94.5%; in [9] it was 94.7%; in [10], 108%.
As to `CS(=O)(=O)c1nccc(-c2c(-c3cccc(OCc4ccccc4)c3)nc3sccn23)n1`, the growth is 49.4% in assay [1]; 77.9% in assay [2]; 97.5% in assay [3]; 88.6% in [4]; 89.1% in [5]; 66.2% in [6]. The growth was 0.137% (active) in assay [7], 62.4% in assay [8], 28.6% in [9] and 77.1% in assay [10].
Turning to `CC(=O)Oc1cc(OC(C)=O)c2ccccc2c1OC(C)=O`, the growth in assay [1] is 81.3%; in assay [2], 92.9%; in [3] it was 85.7%; in assay [4] it was 93.8%; in assay [5], 94%; in assay [6] it was 62.6%. Also, the growth was 60.9% in assay [7], 89.9% in [8], 48.3% in assay [9] and 99.5% in assay [10].
Regarding `NC(CSC(c1ccccc1)(c1ccccc1)c1cccc2ccccc12)C(=O)O` (stereo not given), the growth is 102% in assay [1]; 113% in [2]; 87.6% in [3]; 84.9% in assay [4]; 93% in assay [5]; 84.3% in assay [6]. Also, the growth in [7] was 82.6%; in [8] it was 90.4%; in assay [9], 96.9%; in assay [10] it was 93.7%.
For `CN(C)CCCOc1cccc(NC2=C(Cl)C(=O)C(Nc3cccc(OCCCN(C)C)c3)=C(Cl)C2=O)c1`, the growth in [1] is -19.5% (active); in assay [2] it was -67.4% (active); in assay [3], 53.8%; in assay [4], -42.3% (active); in [5] it was -78% (active); in [6] it was 0.365% (active). The growth is -96.5% (active) in assay [7], -72.9% (active) in assay [8], -82.6% (active) in assay [9] and -72.7% (active) in [10].
As for `CNS(=O)(=O)Oc1ccc(-c2sc3cc(OS(=O)(=O)NC)ccc3c2C(=O)c2ccc(OCCN3CCCCC3)cc2)cc1`, the growth in assay [1] is 35.2%; in assay [2], 31.1%; in assay [3] it was 69.3%; in [4] it was 82.7%; in [5] it was 66.9%; in assay [6] it was 42.4%. In addition, the growth is 49.7% in [7], 74.7% in [8], 32.8% in assay [9] and 79.2% in assay [10].
Consider `CC(=O)N[C@H](C(=O)N[C@@H](CCCNC(=N)N)C(=O)N[C@@H](CCCCN)C(=O)N[C@@H](CCCNC(=N)N)C(=O)N[C@]1(C)CCC/C=C\CCC[C@@](C)(C(=O)N[C@@H](CC(C)C)C(=O)N[C@@H](CC(C)C)C(=O)N[C@@H](CCC(N)=O)C(=O)N[C@@H](CCC(=O)O)C(=O)N[C@@H](CCCNC(=N)N)C(=O)N[C@@H](CCC(=O)O)C(=O)N[C@@H](CC(C)C)C(=O)N[C@H](C(=O)N[C@@H](CCC(=O)O)C(N)=O)C(C)C)NC(=O)[C@H](CCCNC(=N)N)NC(=O)[C@H](CC(C)C)NC1=O)C(C)C`, for which the growth in [1] is 109%; in assay [2], 95.3%; in assay [3], 119%; in [4] it was 105%; in assay [5] it was 100%; in assay [6], 104%. Also, the growth is 102% in assay [7], 105% in assay [8], 105% in [9] and 111% in assay [10].
